# Assay results taken from ChEMBL document CHEMBL3988442, “University of Dundee, Small-Polar-MMV Screening Library” (2021).
# In all, about 69,000 compounds went through this assay and about 1,000 (1.4%) showed an effect of 50% or more. Only a selection was taken, and strong results are over-represented in it overall.
# System: Leishmania donovani
# Assay: Leishmania intramacrophage assay
# Type: functional, organism-based
# Parameters: scale not given: in the data most compounds retested in dose-response had high values
smiles,measurement,setting,value
CCN1CCN(C[C@@H]2CN(c3ncc(Cl)cc3F)C[C@@H]2CO)CC1,Percent Effect,"30.3 µM, […]",46.16%
CCN1CCN(C[C@@H]2CN(c3ncccc3Cl)C[C@@H]2CO)CC1,Percent Effect,"30.3 µM, […]",25.54%
CCN1CCN(C[C@@H]2CN(c3ncc(Cl)cc3Cl)C[C@@H]2CO)CC1,Percent Effect,"30.3 µM, […]",62.72%
O=C(NCCc1nccs1)[C@H](c1ccccc1)n1cnnn1,Percent Effect,"30.3 µM, […]",10.58%
CC(C)N1CCC(c2n[nH]cc2-c2ccnc(N)c2)C1 (stereo not drawn),Percent Effect,"30.3 µM, […]",28.17%
Cc1c[nH]nc1C1CCN(C(=O)C2CCOCC2)C1 (stereo not drawn),Percent Effect,"30.3 µM, […]",-3.336%
CC(C)OCC(=O)N1CCC(c2ncncc2-c2ccnc(N)c2)C1 (stereo not drawn),Percent Effect,"30.3 µM, […]",-5.314%
CC(C)CNc1cc(-c2c[nH]nc2C2CCN(C(=O)C3CC3)C2)ccn1 (stereo not drawn),Percent Effect,"30.3 µM, […]",60.8%
CN1CCC(c2n[nH]cc2-c2ccnc(N)c2)C1 (stereo not drawn),Percent Effect,"30.3 µM, […]",52.81%
CC(C)Nc1cc(-c2c[nH]nc2C2CCN(C(=O)C3CC3)C2)ccn1 (stereo not drawn),Percent Effect,"30.3 µM, […]",49.22%
CC(C)Nc1cc(-c2c[nH]nc2C2CCN(C(=O)C3CCC3)C2)ccn1 (stereo not drawn),Percent Effect,"30.3 µM, […]",63.06%
CCCNc1cc(-c2c[nH]nc2C2CCN(C(=O)C3CCC3)C2)ccn1 (stereo not drawn),Percent Effect,"30.3 µM, […]",53.3%
CC(=O)N1CCC(c2n[nH]cc2-c2ccnc(N)c2)C1 (stereo not drawn),Percent Effect,"30.3 µM, […]",29.98%
Nc1cc(-c2c[nH]nc2C2CCCCN2C(=O)C2CCCC2)ccn1 (stereo not drawn),Percent Effect,"30.3 µM, […]",12.99%
Cc1c[nH]nc1C1CCN(C(=O)C2CCCC2)C1 (stereo not drawn),Percent Effect,"30.3 µM, […]",-28.74%
Nc1cc(-c2c[nH]nc2C2CCN(C(=O)C3CCCC3)C2)ccn1 (stereo not drawn),Percent Effect,"30.3 µM, […]",42.83%
COCCNC(=O)[C@H]1CN(Cc2cccs2)C[C@H]2OCC[C@@H]12.O=C(O)C(F)(F)F,Percent Effect,"30.3 µM, […]",-23.24%
Cn1cc(-c2cc(C(F)(F)F)nn2CCC#N)cn1,Percent Effect,"30.3 µM, […]",-0.6212%
CCCn1nccc1-c1nccnc1CC1CCN(C(C)=O)CC1,Percent Effect,"30.3 µM, […]",-24.99%
NCCn1nc(C2CCN(C(=O)CC3CCCCC3)C2)c2nccnc21 (stereo not drawn),Percent Effect,"30 µM, 30.03 µM",-5.021%
Nc1ccc(C(=O)N2C[C@@H]3CC[C@H](C2)N(Cc2ccccc2)C3)cn1,Percent Effect,"30.3 µM, […]",19.02%
COC1COC2(CCN(CC3CC3)CC2)C1.O=C(O)C(F)(F)F (stereo not drawn),Percent Effect,"30.3 µM, […]",18.41%
COCCC(=O)N1C[C@@H](c2ccc(F)c(F)c2)[C@@]2(CCCC(=O)N2)C1,Percent Effect,"30.3 µM, […]",28.03%
COC(=O)N1CCCC(C(=O)NCCc2c[nH]c3cc(C)ccc23)C1 (stereo not drawn),Percent Effect,"30.3 µM, […]",6.757%
Cc1ccc(C2CSCCN2C(=O)c2ccc(C(N)=O)cc2)o1 (stereo not drawn),Percent Effect,"30 µM, 30.03 µM",7.343%
Cc1nccnc1N1C[C@H](NC(=O)CNS(C)(=O)=O)[C@@H](C2CC2)C1,Percent Effect,"30.3 µM, […]",8.886%
Cn1nc(C(=O)N2CCOCC2)c2c1CN(CC1CCC1)C2,Percent Effect,"30.3 µM, […]",23.43%
Cn1nc(C(=O)N2CCCC2)c2c1CN(CC1CCOCC1)C2,Percent Effect,"30.3 µM, […]",-0.9877%
Cn1nc(C(=O)N2CCOCC2)c2c1CN(CC1CC1)C2.O=C(O)C(F)(F)F.O=C(O)C(F)(F)F,Percent Effect,"30.3 µM, […]",55.32%
CC(C)(C)C(=O)NCCC(=O)NC(C)(C)c1ccc2c(c1)OCO2,Percent Effect,"30.3 µM, […]",2.237%
O=C(N1CCCC1)N1CCc2onc(COc3cccnc3)c2C1.O=C(O)C(F)(F)F,Percent Effect,"30.3 µM, […]",0.9186%
c1cncc(OCc2noc3c2CN(Cc2ccoc2)CC3)c1,Percent Effect,"30 µM, 30.03 µM",10.86%
Cc1cnc(N2CCc3onc(COc4cccnc4)c3C2)nc1,Percent Effect,"30.3 µM, […]",77.52%
CNS(=O)(=O)Cc1ccc(CNC(=O)c2cccc(C)n2)cc1,Percent Effect,"30 µM, 30.03 µM",36.89%
Cc1cc2c(cc1NC(=O)NC(C)(C)C)OCO2,Percent Effect,"30.3 µM, […]",-22.07%
Cc1nnc(CN(CCc2ccccc2)C2CCN(C)CC2)s1,Percent Effect,"30.3 µM, […]",1.604%
NCCn1nc(C2CCN(Cc3ccc(Cl)c(Cl)c3)C2)c2nccnc21 (stereo not drawn),Percent Effect,"30 µM, 30.03 µM",52.46%
NCCn1nc(C2CCN(Cc3ccccc3Cl)C2)c2nccnc21 (stereo not drawn),Percent Effect,"30.3 µM, […]",9.93%
NCCn1nc(C2CCN(Cc3ccccc3)C2)c2nccnc21 (stereo not drawn),Percent Effect,"30.3 µM, […]",5.976%
c1ccc2c3c([nH]c2c1)CN(Cc1cc2n(n1)CCNC2)CC3,Percent Effect,"30.3 µM, […]",19.37%
Clc1cccc2c3c([nH]c12)CCN(Cc1cc2n(n1)CCNC2)C3,Percent Effect,"30.3 µM, […]",28.65%
Clc1cccc2c3c([nH]c12)CCN(Cc1cc2n(n1)CCCNC2)C3,Percent Effect,"30.3 µM, […]",94.36%
COc1ccc(C(C)N(C)Cc2c(C(C)C)[nH]c3ncccc23)cc1 (stereo not drawn),Percent Effect,"30.3 µM, […]",-22.28%
CCN1CCCC1CN(CCN(C)C)S(=O)(=O)c1ccccc1C#N (stereo not drawn),Percent Effect,"30.3 µM, […]",13.5%
O=C(OCC1CCCN(C(=O)c2ccccc2)C1)c1cscn1 (stereo not drawn),Percent Effect,"30.3 µM, […]",-48.09%
O=C(OCC1CCN(c2ccccc2)C1)c1cscn1 (stereo not drawn),Percent Effect,"30.3 µM, […]",51.5%
COCc1nc(C(=O)OCC2CCN(c3ccccc3)C2)cs1 (stereo not drawn),Percent Effect,"30.3 µM, […]",-78.1%
COc1cc(C(=O)N(Cc2ccc(F)cc2)C2CC2)cc2c1OCCO2,Percent Effect,"30 µM, 30.03 µM",14.84%
CCCNC(=O)N1CCc2ccc(S(=O)(=O)N3CCOCC3)cc2C1,Percent Effect,"30.3 µM, […]",11.75%
CC1=C(CCN2CC[C@@H](N3CCC(O)CC3)[C@H](O)C2)C(C)(C)CCC1,Percent Effect,"30.3 µM, […]",56.28%
CC1=C(CCN2C[C@H](O)[C@@H](N3CCOCC3)C2)C(C)(C)CCC1,Percent Effect,"30.3 µM, […]",-12.68%
CC1=C(CCN2CCCC(O)C2)C(C)(C)CCC1 (stereo not drawn),Percent Effect,"30.3 µM, […]",25.33%
Cc1ccc(N(Cc2ccco2)C(=O)CC2=NN(C)C(=O)C2)cc1,Percent Effect,"30.3 µM, […]",6.943%
CCN1CCCC(O)(c2nc(C)c(CCOc3ccc(F)cc3)s2)CC1 (stereo not drawn),Percent Effect,"30.3 µM, […]",11.02%
Cc1nc(C2(O)CCCNCC2)sc1CCOc1ccc(Cl)cc1.Cl (stereo not drawn),Percent Effect,"30 µM, 30.03 µM",92.94%
COc1ccc(OCCc2sc(C3(O)CCCNCC3)nc2C)cc1.Cl (stereo not drawn),Percent Effect,"30 µM, 30.03 µM",10.27%
COc1ccc(OCc2sc(C3(O)CCCNCC3)nc2C)cc1.Cl (stereo not drawn),Percent Effect,"30 µM, 30.03 µM",9.769%
Cc1nc(C2(O)CCCNCC2)sc1CCOc1ccccc1.Cl (stereo not drawn),Percent Effect,"30.3 µM, […]",4.476%
CC(=O)NCc1nc(CCOc2ccc(Cl)cc2)no1,Percent Effect,"30.3 µM, […]",7.139%
CCCN1CCCC(O)(c2nc(C)c(COc3ccccc3)s2)CC1 (stereo not drawn),Percent Effect,"30.3 µM, […]",-5.482%
CC(C)(C)c1ncc(C(=O)NCCNS(C)(=O)=O)s1,Percent Effect,30 µM,20.12%
CCOc1ccccc1C(CC(=O)Nc1ccc(C)cn1)NC(C)=O (stereo not drawn),Percent Effect,"30 µM, 30.03 µM",34.79%
COc1ccc2c(ccn2CCC(=O)Nc2n[nH]c(CC(C)C)n2)c1,Percent Effect,"30.3 µM, […]",-2.003%
